# Reference: ChEMBL document CHEMBL1961873, “Compounds: GSK PKIS; Assays: Nanosyn kinase panel” (2012)
# How the values were obtained:
# [1] = molecular target: Protein kinase C gamma type (Homo sapiens) (UniProt P05129); settings: at 1 µM;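 further: each value is an averaged percent inhibition of the enzyme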
# [2] = molecular target: T1, Protein kinase C iota type (Homo sapiens) (UniProt P41743); settings: at 0.1 µM
# T1 sequence (whole entry): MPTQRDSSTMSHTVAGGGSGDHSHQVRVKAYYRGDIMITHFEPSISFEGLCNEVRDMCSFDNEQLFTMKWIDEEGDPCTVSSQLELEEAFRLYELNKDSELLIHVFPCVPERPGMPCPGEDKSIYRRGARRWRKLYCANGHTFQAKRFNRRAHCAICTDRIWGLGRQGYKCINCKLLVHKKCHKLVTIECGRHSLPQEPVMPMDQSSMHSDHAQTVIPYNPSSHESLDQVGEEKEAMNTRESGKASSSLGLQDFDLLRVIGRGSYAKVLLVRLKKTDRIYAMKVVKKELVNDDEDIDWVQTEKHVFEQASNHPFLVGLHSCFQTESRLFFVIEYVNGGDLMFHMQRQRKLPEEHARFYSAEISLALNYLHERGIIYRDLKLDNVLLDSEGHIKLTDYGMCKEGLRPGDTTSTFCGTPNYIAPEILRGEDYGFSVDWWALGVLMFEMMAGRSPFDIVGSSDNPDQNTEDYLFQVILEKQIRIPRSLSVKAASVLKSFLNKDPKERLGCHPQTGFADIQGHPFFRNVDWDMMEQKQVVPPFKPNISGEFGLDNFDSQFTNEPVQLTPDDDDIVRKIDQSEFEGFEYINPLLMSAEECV
# [3] = molecular target: T1, Protein kinase C iota type (Homo sapiens); settings: at 1 µM
# [4] = molecular target: Protein kinase C theta type (Homo sapiens) (UniProt Q04759); settings: at 0.1 µM
# [5] = molecular target: Protein kinase C theta type (Homo sapiens) (UniProt Q04759); settings: at 1 µM
# [6] = molecular target: Protein kinase C beta type (Homo sapiens) (UniProt P05771); settings: at 0.1 µM
# [7] = molecular target: Protein kinase C beta type (Homo sapiens) (UniProt P05771); settings: at 1 µM
# [8] = molecular target: T2, Serine/threonine-protein kinase D1 (Homo sapiens) (UniProt Q15139); settings: at 0.1 µM
# T2 sequence (whole entry): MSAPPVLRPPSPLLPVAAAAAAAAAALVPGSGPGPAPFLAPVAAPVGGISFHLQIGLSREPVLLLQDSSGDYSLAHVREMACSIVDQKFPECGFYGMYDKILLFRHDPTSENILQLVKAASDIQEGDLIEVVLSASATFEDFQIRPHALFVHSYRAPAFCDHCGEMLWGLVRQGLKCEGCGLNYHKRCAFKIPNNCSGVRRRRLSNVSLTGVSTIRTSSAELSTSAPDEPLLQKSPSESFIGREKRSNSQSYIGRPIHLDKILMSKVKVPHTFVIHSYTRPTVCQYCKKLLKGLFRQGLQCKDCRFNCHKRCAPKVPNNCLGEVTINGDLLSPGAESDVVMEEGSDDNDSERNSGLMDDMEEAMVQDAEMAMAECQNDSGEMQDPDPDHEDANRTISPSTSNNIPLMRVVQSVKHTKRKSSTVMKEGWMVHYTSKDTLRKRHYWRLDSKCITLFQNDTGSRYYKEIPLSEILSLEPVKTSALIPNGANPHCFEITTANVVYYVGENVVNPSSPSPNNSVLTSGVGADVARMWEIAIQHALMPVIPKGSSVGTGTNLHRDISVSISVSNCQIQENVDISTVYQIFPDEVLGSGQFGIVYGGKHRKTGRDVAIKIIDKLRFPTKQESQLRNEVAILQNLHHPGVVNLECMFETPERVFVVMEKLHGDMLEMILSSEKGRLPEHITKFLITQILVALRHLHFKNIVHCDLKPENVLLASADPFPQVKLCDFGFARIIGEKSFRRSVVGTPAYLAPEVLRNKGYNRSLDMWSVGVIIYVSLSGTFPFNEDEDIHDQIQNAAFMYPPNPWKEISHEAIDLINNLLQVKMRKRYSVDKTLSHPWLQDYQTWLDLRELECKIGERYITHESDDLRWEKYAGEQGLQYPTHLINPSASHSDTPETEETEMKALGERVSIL
# [9] = molecular target: T2, Serine/threonine-protein kinase D1 (Homo sapiens); settings: at 1 µM
# [10] = molecular target: T3, Serine/threonine-protein kinase D2 (Homo sapiens) (UniProt Q9BZL6); settings: at 0.1 µM
# T3 sequence (whole entry): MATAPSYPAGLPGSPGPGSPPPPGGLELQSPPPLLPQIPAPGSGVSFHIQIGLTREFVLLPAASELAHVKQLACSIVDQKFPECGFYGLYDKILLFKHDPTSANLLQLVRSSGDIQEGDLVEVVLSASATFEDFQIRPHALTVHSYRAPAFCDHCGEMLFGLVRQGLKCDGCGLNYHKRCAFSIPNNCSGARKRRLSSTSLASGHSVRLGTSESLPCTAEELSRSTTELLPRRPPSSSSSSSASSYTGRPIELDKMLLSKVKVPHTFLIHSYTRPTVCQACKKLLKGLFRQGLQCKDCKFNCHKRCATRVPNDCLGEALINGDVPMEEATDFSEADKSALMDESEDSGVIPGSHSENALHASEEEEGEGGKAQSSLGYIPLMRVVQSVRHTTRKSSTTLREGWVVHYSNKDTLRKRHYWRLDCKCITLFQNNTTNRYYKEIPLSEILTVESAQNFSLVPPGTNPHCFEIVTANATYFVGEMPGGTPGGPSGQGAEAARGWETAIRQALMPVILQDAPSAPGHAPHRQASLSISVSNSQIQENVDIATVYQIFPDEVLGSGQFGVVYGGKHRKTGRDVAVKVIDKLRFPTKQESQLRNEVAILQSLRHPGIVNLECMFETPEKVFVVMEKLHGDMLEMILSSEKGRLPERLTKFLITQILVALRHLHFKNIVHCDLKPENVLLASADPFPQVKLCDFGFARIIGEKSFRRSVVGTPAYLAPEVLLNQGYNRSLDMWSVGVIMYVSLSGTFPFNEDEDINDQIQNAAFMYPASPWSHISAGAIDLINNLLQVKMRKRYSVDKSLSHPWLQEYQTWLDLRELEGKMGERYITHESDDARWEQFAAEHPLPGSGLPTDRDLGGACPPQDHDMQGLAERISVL
# [11] = molecular target: T3, Serine/threonine-protein kinase D2 (Homo sapiens); settings: at 1 µM
# [12] = molecular target: T4, Serine/threonine-protein kinase D3 (Homo sapiens) (UniProt O94806); settings: at 0.1 µM
# T4 sequence (whole entry): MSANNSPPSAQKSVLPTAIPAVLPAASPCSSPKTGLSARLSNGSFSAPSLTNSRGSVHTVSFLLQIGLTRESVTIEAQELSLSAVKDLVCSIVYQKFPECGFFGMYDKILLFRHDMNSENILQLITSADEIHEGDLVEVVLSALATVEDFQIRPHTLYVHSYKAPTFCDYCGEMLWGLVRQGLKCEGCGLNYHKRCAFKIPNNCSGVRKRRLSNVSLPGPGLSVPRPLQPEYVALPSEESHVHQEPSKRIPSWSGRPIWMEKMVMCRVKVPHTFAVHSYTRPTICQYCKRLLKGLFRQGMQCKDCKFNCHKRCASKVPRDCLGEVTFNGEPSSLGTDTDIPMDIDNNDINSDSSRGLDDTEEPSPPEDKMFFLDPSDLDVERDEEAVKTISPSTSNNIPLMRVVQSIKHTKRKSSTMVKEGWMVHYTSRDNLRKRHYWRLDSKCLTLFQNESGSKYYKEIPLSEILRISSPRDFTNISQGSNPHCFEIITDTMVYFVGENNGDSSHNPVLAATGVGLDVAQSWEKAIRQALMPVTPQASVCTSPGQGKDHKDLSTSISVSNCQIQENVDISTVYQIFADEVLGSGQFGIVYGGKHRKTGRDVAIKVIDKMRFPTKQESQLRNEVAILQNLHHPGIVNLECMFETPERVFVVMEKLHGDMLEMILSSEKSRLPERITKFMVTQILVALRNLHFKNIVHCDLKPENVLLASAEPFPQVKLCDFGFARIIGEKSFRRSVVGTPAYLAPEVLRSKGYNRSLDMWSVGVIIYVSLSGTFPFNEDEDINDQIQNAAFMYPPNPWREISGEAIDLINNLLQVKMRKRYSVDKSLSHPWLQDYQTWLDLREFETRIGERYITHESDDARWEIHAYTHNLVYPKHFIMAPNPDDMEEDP
# [13] = molecular target: T4, Serine/threonine-protein kinase D3 (Homo sapiens); settings: at 1 µM
# [14] = molecular target: T5, cGMP-dependent protein kinase 1 (Homo sapiens) (UniProt Q13976); settings: at 0.1 µM
# T5 sequence (whole entry): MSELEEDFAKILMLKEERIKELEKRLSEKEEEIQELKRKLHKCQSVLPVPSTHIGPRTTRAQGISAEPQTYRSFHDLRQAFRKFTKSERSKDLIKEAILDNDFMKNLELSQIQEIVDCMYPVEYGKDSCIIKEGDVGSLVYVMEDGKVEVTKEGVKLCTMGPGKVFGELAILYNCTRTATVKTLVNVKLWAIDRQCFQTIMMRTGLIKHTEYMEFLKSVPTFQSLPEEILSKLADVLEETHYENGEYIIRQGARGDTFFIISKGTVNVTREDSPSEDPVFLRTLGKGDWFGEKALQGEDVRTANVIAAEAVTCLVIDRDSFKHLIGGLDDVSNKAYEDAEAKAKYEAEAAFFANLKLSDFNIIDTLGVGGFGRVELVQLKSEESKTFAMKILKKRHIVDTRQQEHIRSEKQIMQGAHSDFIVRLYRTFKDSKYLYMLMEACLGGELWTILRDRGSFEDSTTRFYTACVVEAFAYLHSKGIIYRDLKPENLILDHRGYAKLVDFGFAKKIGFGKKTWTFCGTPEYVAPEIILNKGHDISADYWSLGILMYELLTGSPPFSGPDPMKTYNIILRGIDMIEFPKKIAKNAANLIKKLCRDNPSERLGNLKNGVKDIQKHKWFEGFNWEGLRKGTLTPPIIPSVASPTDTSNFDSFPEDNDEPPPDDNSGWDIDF
# [15] = molecular target: T5, cGMP-dependent protein kinase 1 (Homo sapiens); settings: at 1 µM
# [16] = molecular target: T6, cGMP-dependent protein kinase 2 (Homo sapiens) (UniProt Q13237); settings: at 0.1 µM
# T6 sequence (whole entry): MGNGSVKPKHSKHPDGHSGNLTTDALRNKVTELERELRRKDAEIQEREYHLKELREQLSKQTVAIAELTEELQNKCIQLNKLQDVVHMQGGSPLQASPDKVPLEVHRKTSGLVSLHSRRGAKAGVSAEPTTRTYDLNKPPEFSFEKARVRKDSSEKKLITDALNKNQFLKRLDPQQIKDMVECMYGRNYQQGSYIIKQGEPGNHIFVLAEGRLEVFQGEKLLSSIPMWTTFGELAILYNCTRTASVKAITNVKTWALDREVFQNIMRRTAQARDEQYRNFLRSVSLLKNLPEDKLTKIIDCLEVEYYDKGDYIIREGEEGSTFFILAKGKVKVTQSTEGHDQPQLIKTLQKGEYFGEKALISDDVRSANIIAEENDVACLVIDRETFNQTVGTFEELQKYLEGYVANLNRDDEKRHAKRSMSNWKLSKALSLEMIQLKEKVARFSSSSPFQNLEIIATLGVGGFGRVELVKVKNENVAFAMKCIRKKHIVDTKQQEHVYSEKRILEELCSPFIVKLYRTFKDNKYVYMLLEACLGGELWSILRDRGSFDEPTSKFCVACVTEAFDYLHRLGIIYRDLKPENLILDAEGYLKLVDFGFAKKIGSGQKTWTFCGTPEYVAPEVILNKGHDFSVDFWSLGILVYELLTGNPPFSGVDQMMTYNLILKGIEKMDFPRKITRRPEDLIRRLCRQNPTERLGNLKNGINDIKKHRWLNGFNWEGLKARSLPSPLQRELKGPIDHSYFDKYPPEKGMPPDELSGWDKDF
# [17] = molecular target: T6, cGMP-dependent protein kinase 2 (Homo sapiens); settings: at 1 µM
# [18] = molecular target: T7, cAMP-dependent protein kinase catalytic subunit PRKX (Homo sapiens) (UniProt P51817); settings: at 0.1 µM
# T7 sequence (whole entry): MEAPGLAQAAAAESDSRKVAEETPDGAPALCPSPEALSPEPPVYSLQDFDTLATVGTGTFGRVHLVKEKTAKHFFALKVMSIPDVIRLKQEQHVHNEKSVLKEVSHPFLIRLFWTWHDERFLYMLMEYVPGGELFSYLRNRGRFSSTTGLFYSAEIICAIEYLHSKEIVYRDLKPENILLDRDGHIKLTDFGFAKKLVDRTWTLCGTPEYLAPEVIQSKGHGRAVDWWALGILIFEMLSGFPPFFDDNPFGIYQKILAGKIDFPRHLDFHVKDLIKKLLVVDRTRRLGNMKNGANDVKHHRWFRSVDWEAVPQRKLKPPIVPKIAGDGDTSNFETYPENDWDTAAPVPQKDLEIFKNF
# [19] = molecular target: T7, cAMP-dependent protein kinase catalytic subunit PRKX (Homo sapiens); settings: at 1 µM
# [20] = molecular target: Rho-associated protein kinase 1 (Homo sapiens) (UniProt Q13464); settings: at 0.1 µM;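 further: values are mean percent inhibition of ROCK1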
# Rho-associated protein kinase 1 (Homo sapiens), sequence (Q13464 2-1354 limits assumed): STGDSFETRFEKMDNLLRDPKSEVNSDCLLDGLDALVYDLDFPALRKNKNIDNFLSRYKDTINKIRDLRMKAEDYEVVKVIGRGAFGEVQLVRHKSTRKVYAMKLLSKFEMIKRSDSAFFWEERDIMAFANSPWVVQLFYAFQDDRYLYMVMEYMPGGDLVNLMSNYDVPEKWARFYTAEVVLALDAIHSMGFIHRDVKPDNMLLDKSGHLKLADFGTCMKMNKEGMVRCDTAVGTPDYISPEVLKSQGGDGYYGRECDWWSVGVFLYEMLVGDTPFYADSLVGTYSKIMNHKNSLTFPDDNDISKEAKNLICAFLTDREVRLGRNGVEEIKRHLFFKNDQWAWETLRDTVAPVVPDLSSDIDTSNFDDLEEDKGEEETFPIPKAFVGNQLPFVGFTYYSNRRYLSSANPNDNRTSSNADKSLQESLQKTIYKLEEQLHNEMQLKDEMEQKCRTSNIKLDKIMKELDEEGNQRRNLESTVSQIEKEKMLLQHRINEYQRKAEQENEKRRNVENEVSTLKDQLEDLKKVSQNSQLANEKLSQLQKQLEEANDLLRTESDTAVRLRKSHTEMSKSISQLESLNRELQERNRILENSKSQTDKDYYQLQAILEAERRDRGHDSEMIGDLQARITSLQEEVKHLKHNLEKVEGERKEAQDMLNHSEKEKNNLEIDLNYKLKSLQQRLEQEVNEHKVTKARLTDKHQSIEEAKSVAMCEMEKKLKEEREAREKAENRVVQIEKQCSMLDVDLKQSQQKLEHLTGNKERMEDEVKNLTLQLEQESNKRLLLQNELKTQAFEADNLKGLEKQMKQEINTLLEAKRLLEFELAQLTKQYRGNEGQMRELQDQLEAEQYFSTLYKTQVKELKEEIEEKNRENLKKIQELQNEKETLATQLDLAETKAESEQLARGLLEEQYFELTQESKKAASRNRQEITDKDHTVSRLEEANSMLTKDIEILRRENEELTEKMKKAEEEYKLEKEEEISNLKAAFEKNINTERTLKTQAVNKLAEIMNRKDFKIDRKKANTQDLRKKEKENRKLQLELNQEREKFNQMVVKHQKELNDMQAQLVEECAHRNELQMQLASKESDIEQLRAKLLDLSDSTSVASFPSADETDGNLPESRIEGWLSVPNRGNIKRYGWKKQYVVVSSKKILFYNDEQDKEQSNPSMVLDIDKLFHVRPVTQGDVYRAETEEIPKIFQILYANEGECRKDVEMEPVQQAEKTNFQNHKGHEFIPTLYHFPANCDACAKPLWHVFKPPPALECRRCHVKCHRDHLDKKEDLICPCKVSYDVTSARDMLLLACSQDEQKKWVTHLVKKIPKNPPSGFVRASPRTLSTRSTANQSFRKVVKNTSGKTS
# Protein kinase C theta type (Homo sapiens), sequence (Q04759 whole entry, looked up): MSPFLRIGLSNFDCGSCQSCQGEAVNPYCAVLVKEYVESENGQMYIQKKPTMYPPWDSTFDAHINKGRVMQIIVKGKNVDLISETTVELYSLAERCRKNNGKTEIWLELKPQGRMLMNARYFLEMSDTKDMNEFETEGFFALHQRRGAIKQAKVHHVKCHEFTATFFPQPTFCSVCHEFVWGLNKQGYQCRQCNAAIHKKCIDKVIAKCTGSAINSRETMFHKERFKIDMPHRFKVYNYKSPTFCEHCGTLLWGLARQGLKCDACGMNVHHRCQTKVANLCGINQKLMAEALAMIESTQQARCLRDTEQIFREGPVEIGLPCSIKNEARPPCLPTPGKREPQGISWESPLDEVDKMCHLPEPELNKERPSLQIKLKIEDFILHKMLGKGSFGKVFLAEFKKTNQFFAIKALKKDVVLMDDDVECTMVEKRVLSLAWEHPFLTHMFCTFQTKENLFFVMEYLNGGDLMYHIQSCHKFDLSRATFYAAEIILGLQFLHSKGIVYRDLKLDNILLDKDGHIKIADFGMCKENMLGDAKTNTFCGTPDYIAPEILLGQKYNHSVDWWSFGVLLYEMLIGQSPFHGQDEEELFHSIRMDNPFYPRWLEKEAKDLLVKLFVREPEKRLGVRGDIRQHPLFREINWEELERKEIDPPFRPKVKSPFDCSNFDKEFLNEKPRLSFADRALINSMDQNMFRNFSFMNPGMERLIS
# Protein kinase C beta type (Homo sapiens), sequence (P05771 2-671 limits assumed): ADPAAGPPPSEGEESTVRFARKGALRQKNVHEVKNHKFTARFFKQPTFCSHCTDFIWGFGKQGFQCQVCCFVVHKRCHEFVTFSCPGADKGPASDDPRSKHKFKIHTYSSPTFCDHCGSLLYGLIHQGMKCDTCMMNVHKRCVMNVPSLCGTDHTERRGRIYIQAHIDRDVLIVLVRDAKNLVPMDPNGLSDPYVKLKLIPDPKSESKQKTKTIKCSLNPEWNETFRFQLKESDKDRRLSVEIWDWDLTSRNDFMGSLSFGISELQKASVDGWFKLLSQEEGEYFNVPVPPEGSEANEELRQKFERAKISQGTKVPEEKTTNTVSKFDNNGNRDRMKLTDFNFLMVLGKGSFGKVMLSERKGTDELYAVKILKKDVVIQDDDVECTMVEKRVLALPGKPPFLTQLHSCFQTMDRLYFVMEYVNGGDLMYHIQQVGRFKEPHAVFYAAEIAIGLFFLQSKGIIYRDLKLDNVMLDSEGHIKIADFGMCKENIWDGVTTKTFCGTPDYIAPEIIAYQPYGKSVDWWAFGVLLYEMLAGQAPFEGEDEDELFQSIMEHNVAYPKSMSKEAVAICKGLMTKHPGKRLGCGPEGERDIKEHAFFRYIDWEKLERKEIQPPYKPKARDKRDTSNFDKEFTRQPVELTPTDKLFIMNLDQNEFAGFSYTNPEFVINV
SMILES,inhibition [1] [%],inhibition [2] [%],inhibition [3] [%],inhibition [4] [%],inhibition [5] [%],inhibition [6] [%],inhibition [7] [%],inhibition [8] [%],inhibition [9] [%],inhibition [10] [%],inhibition [11] [%],inhibition [12] [%],inhibition [13] [%],inhibition [14] [%],inhibition [15] [%],inhibition [16] [%],inhibition [17] [%],inhibition [18] [%],inhibition [19] [%],inhibition [20] [%]
CCN1CCC(C(=O)Nc2n[nH]c3nnc(-c4cccc(F)c4F)cc23)CC1,-0.22,-0.71,-1.05,0.26,-1.11,0.39,0.87,-0.1,-0.6,0.26,0.06,-0.39,-0.3,0.16,0.21,-1.12,0.85,0.8,0.57,-0.76
COc1cc(N2CCN(C(C)C)CC2)ccc1Nc1nc(Nc2cccc(F)c2C(=O)O)c2cc[nH]c2n1,5.49,0.72,0.65,2.48,3.08,1.66,2.08,3.89,6.58,3.65,4.66,4.61,4.8,1.6,5.7,1.77,3.84,1.23,2.86,0.41
